This is a sample that favours compounds with a hit; in the whole collection about 3.5% have one here.
FBW7 activator – activators of human E3 ligase FBW7 | normalized activity (activation), % at 26.1 µM | 0.13% of 650,000 active | AlphaScreen FBW7–phospho-cyclin E peptide binding, activator screen | Q969H0 | AID 1259310; in the data active means normalized activity above about 1.9%;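 further: purified mutant Fbw7 with reduced substrate affinity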
GPR151 ag – human GPR151 activation | 1% of 650,000 active | activation, % at 11.2 µM | AID 1508602 | PathHunter beta-arrestin GPR151 cells, luminescence; in the data active means activation above about 4.9%;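 further: 0% = median of compound wells and 100% = cells with positive control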
Target sequence (Q8TDV0 whole entry, looked up): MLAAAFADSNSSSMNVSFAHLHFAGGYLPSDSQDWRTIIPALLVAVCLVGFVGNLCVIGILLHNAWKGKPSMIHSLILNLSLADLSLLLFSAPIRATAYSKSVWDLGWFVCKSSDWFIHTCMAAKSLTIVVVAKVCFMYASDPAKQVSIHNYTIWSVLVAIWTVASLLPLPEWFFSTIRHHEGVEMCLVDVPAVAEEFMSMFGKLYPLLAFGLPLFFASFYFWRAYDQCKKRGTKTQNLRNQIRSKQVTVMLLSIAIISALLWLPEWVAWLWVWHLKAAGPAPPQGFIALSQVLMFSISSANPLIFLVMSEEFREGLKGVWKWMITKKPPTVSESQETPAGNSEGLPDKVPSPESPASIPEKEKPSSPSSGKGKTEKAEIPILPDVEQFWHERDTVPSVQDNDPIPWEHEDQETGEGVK
TEAD-YAP block – TEAD-YAP interaction inhibition | HEK-TIYL cells, TEAD-Gal4/YAP UAS-luciferase luminescence | inhibition, % at 9.12 µM | 1.4% of 640,000 active | AID 1259422; in the data active means inhibition above about 32%;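 further: 0% = median of test compound wells and 100% = reference inhibitor wells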
MITF inh – blocks human microphthalmia-associated transcription factor; O75030; AlphaScreen MITF homodimerization, bead proximity signal; inhibition, % at 2.6 µM; 0.91% of 650,000 active; AID 1259374; in the data active means inhibition above about 50%;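 further: 0% = vehicle wells with protein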
MITF inh conf – human MITF inhibition, confirmation; shares compounds with MITF inh; AlphaScreen MITF homodimerization, biotin/His-MITF beads; inhibition, % at 2.6 µM; 16% of 4,700 active; AID 1259372;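 active means inhibition above a cutoff derived from the DMSO control wells, cut at about 28% in these data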;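 further: 0% = MITF dimer wells with DMSO only; inhibitors lower the bead chemiluminescence by keeping MITF from dimerizing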
AlphaScreen DR – optically interferes with AlphaScreen signal in dose response; shares compounds with MITF inh; 6% of 480 active; IC50, µM; AlphaScreen optical interference counterscreen, cell-free; call rule not given here
AlphaScreen intf2 – optically interferes with AlphaScreen signal; LysRS AlphaScreen counterscreen, signal interference, triplicate; 7.6% of 4,700 active; shares compounds with MITF inh; inhibition, % at 2.6 µM;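 active means inhibition above a cutoff derived from the DMSO control wells, cut at about 30% in these data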
* marks the source's active call; other numbers are inactive results; x = no result given; ! = not active in a repeat.

SMILES | FBW7 activator | GPR151 ag | TEAD-YAP block | MITF inh | MITF inh conf | AlphaScreen intf2 | others
Cc1ccccc1-n1nc2c(c1NC(=O)c1ccccc1Br)CS(=O)(=O)C2 | 0 | -1 | 7 | 12 | x | x
Cc1ccc(S(=O)(=O)N2CCN(CCC#N)CC2)cc1 | 0 | 3 | 5 | 62* | -5 | 2
COc1cc(OC)c(OC)cc1CN1CCN(Cc2ccncc2)CC1 | 0 | -1 | 5 | 80* | 1 | 11
COc1ccc(/C=C2\SC(=S)N(CCC(=O)N3CCOCC3)C2=O)cc1 | 0 | 2 | 3 | 8 | x | x
O=[N+]([O-])c1cccc(CN2CCC(N3CCCCC3)CC2)c1 | 0 | -1 | -38 | 57* | -14 | -5
Cc1ccc(NC(=O)Cn2cnc3c2c(=O)n(C)c(=O)n3C)cc1 | 0 | 1 | 5 | 6 | x | x
NC(CSC1CCCCO1)C(=O)O (configuration not stated) | 0 | 1 | -15 | -8 | x | x
COc1ccc(C(=O)N2CCN3C(=O)[C@H](Cc4c[nH]c5ccccc45)NC(=O)[C@H]3C2)cc1 | 0 | -2 | -5 | -11 | x | x
CCN(CC)CCN1CCN(c2ccnc3c(-c4ccco4)cnn23)CC1 | -2 | 2 | -15 | 55* | 8 | 13
Cc1ccc(-c2nnc3s/c(=C\c4ccco4)c(=O)n23)cc1 | 0 | -1 | 10 | 64* | 75* | -6 | AlphaScreen DR=>6.5
Cc1ccc(CN2CCN(C(=O)c3ccncc3)CC2)cc1 | 0 | 3 | 1 | 65* | -1 | -4
Fc1ccc(CN2CCN(C3CCCCCC3)CC2)cc1 | 0 | 2 | 8 | 64* | 16 | 21
O=C(C1CCCN(Cc2cccc([N+](=O)[O-])c2)C1)N1CCCCCC1 (configuration not stated) | 0 | 0 | 5 | 69* | 13 | 16
O=C1NC(=S)N/C1=C\c1ccc([N+](=O)[O-])o1 | 0 | 1 | -18 | 67* | 67* | 14 | AlphaScreen DR=>7.7
CC(=O)c1ccc(S(=O)(=O)N(CCCO)Cc2cc3cc(C)c(C)cc3[nH]c2=O)cc1 | 0 | -1 | -3 | 74* | 5 | 13
CC1(C)CC(=O)C(/C=N/Nc2n[nH]c(=O)[nH]c2=O)=C(O)C1 | -1 | -1 | -15 | 95* | 34* | 98*
CC(C(=O)Nc1ccccc1-c1ccccc1)N1CCCC1 (configuration not stated) | 0 | 0 | 1 | 75* | 13 | 19
O=C(O)CNCc1nc2ccccc2[nH]1 | -2 | -1 | -4 | 81* | 76* | 100*
CN(C)CCn1nnnc1SCC1=C(C(=O)O)N2C(=O)[C@@H](NC(=O)Cc3csc(N)n3)[C@H]2SC1 | 0 | -2 | 3 | 68*! | 87* | 25 | AlphaScreen DR=4.9*
Cc1cnc(Nc2ncccn2)nc1NCc1cccc(C(F)(F)F)c1 | 0 | 0 | 0 | -11 | x | x
Cc1ccc(/C=C(\C#N)C(=O)Nc2cccc(Cl)c2Cl)o1 | 0 | 0 | -2 | 8 | x | x
Cn1nc(-c2cccs2)cc1C(=O)NCc1nc2ccccc2[nH]1 | 0 | 1 | 4 | -6 | x | x
COc1cc(Nc2ccc(NC(=O)c3cccc(F)c3)cc2)nc(C)n1 | 0 | 1 | 15 | 57* | -5 | -6
COc1ccc(CN2CCN(S(=O)(=O)c3ccc(F)cc3)CC2)cc1OC | 1 | -2 | 5 | 53* | -1 | 10
COc1ccccc1NC(=S)NNc1ccccc1[N+](=O)[O-] | 0 | -2 | -4 | 30 | x | x
SMILES | FBW7 activator | GPR151 ag | TEAD-YAP block | MITF inh | MITF inh conf | AlphaScreen intf2 | others
COc1cccc(C(=O)Nc2nc3ccc(-c4cn[nH]c4)cc3s2)c1 | 0 | 0 | 25 | 8 | x | x
CN(C)CC(=O)Nc1c2c(nc3c1CCC3)CCCC2 | 0 | -1 | -8 | 59* | 0 | 0
CCOC(=O)c1c(NC(=O)CN2CCN(CC)CC2)sc(C)c1C | 0 | -1 | 5 | 86* | 6 | 2
CN1CCN(CC(=O)Nc2ccccc2N2CCCCCC2)CC1 | 0 | 2 | -4 | 62* | 8 | 16
Cc1ccc(-c2nnc(SCC(=O)N3CCC(C)CC3)n2C)cc1 | 0 | -1 | 3 | 15 | x | x
COc1ccc(NC(=O)C2CC23CCN(C(=O)C#Cc2ccccc2)CC3)cc1Cl (configuration not stated) | 0 | 0 | 5 | 8 | x | x
CSc1nnc(COc2ccc(Cl)cc2)n1Cc1ccco1 | 0 | 0 | -16 | -8 | x | x
Cc1[nH]ncc1-c1ccc(NC(=O)[C@@H]2Cc3ccccc3CN2)c(OCCN(C)C)c1 | 0 | -1 | -4 | 67* | 6 | 9
CCn1c(Sc2ccc(C=O)cc2[N+](=O)[O-])nnc1-c1ccco1 | 0 | -1 | 1 | 4 | x | x
CC(C)(c1ccc(O)c(N)c1)c1ccc(O)c(N)c1 | 1 | 0 | -1 | 74* | 8 | 33*
CCN1CCN(CCCOc2cccc(Oc3ccccc3)c2)CC1 | -1 | -1 | -6 | 69* | 7 | 16
CCOc1ccccc1OCCOCCNCc1ccccc1 | 0 | -1 | 7 | 82* | 2 | 11
CCN(CC)S(=O)(=O)c1ccc(N/N=C/c2ccc(O)c(OC)c2)c([N+](=O)[O-])c1 | 0 | 1 | 4 | 3 | x | x
OCCCNc1ccc2ncc(-c3ccccc3Cl)n2n1 | 0 | 2 | 8 | 85* | 13 | 17
CC(=O)c1cc2c(cc1NC(=O)c1ccccc1)OCCO2 | 0 | 0 | 0 | 13 | x | x
COC(=O)C(=O)Nc1nnc(C2CCCCC2)s1 | 0 | -1 | -4 | 67* | 9 | 13
O=C(/C=C/c1cccs1)N1CCC(Cn2cnc3ccccc32)CC1 | 0 | 1 | 4 | 65* | 9 | 10
CC(C)(C)c1csc(NC(=O)CSc2nnc(NC(=O)C3CCC3)s2)n1 | 0 | -1 | 5 | 15 | x | x
Oc1ccc(CCNc2ncnc3nc(Nc4ccccc4)[nH]c23)cc1 | 0 | 0 | 3 | 11 | x | x
CCOC(=O)N1CCN(C(=O)C2CCN(Cc3ccc(Cl)cc3)CC2)CC1 | 0 | 1 | 0 | 54* | 10 | 9
O=C(c1ccco1)N1CCN(Cc2ccccc2Br)CC1 | 0 | 0 | -40 | 60* | 6 | 14
COc1ccccc1/C=C/CN1CC(C)OC(C)C1 (configuration not stated) | 0 | 3 | 2 | 53* | 0 | -2
CC1CC(C)CN(C(=O)C(C)N(C)CC(=O)Nc2ccc(Cl)cc2)C1 (configuration not stated) | 0 | 0 | 7 | 51* | 8 | 10
Cc1ccc(-c2csc(NC(=O)c3ccccc3NS(=O)(=O)c3ccc(C)cc3)n2)cc1 | 0 | 1 | 23 | 8 | x | x

Screening data deposited in PubChem by The Scripps Research Institute Molecular Screening Center.
